Reference: PubChem BioAssay (EPA / NIEHS)
The source made the active and inactive calls. Rule for the calls: active = hit-call score of the fitted dose curve at least 0.9, where 1 is the maximum; inactive = score below 0.9.

What was measured:
Conditions in all cases: primary human HUVEC with PBMC; actives raise or lower the signal
[1] = read-out: Monocyte Chemoattractant Protein-1 (MCP1), CCL2 (gene 6347); experiment: BSK_LPS_MCP1: BioMAP Diversity Plus: LPS Assay for Monocyte Chemoattractant Protein-1 (MCP1) Biomarker Activity (AID 2283081);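 for AC50: secreted MCP-1 protein quantified by ELISA in culture supernatant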
Method in brief: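 LPS-stimulated HUVEC/PBMC co-culture; chemical, 24 h; MCP-1 by ELISA; bidirectional fit vs DMSO; cytotoxicity via SRB (0.1% stain, 10% TCA fix, 560 nm) in parallel wells.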

[2] = BSK_LPS_PGE2: BioMAP Diversity Plus: LPS Assay for Prostaglandin E2 (PGE2) Biomarker Activity (AID 2283082);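 for AC50: secreted prostaglandin E2 measured by ELISA in LPS-stimulated co-culture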
Method in brief: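 Primary human endothelial cells and blood mononuclear cells, co-cultured with LPS, receive test chemical; PGE2 ELISA follows at 24 h, with SRB-stained parallel cultures flagging cytotoxicity.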

[3] = read-out: Macrophage colony-stimulating factor (MCSF), CSF1 (gene 1435); experiment: BSK_LPS_MCSF: BioMAP Diversity Plus: LPS Assay for Macrophage colony-stimulating factor (MCSF) Biomarker Activity (AID 2283083)
Method in brief: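 Compound is added to a human vascular primary co-culture of umbilical vein endothelium and blood mononuclear cells. After 24 h, M-CSF is quantified by ELISA. Signal changes are fitted in both directions against DMSO.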

[4] = read-out: Tissue Factor, F3 (gene 2152); experiment: BSK_LPS_TissueFactor: BioMAP Diversity Plus: LPS Assay for Tissue Factor Biomarker Activity (AID 2283084)
Method in brief: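 In this co-culture system of umbilical vein endothelium with PBMC, stimulated with LPS, cell-surface CD142 is detected by ELISA at 24 h. Endpoint values derive from bidirectional fitting, DMSO serving as baseline.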

[5] = read-out: Tumor necrosis factor (Homo sapiens) (UniProt P01375); experiment: BSK_LPS_TNFa: BioMAP Diversity Plus: LPS Assay for Tumour Necrosis Factor alpha (TNFa) Biomarker Activity (AID 2283085);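 for AC50: TNFa protein level quantified by ELISA in the co-culture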
Method in brief: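 ELISA-based TNFa endpoint in a human endothelial–PBMC co-culture sampled 24 h post-exposure. Curves were fitted in both directions using DMSO as baseline of activity.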

[6] = read-out: Vascular cell adhesion molecule 1 (VCAM1), VCAM1 (gene 7412); experiment: BSK_LPS_VCAM1: BioMAP Diversity Plus: LPS Assay for Vascular cell adhesion molecule 1 (VCAM1) Biomarker Activity (AID 2283086)
Method in brief: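 Measured by ELISA: VCAM-1 in LPS-activated HUVEC/PBMC co-cultures 24 h after treatment. Values reflect bidirectional fitting with DMSO as baseline.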

CD38, CD38 (gene 952) = experiment: BSK_SAg_CD38: BioMAP Diversity Plus: SAg Assay for CD38 Biomarker Activity (AID 2283087)
Method in brief: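 Measures CD38 on a human endothelial/PBMC co-culture driven by SEB and TSST-1, 24 h after compound exposure, using ELISA with fluorescence detection; DMSO defines baseline for bidirectional curve fitting.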

CD40, CD40 (gene 958) = experiment: BSK_SAg_CD40: BioMAP Diversity Plus: SAg Assay for CD40 Biomarker Activity (AID 2283088)
Method in brief: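 Fluorescence ELISA read-out of CD40 from umbilical vein endothelium plus peripheral blood mononuclear cells, sampled 24 h after dosing. Values come from bidirectional curve fitting with DMSO as baseline.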

CD69, CD69 (gene 969) = experiment: BSK_SAg_CD69: BioMAP Diversity Plus: SAg Assay for CD69 Biomarker Activity (AID 2283089);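 for AC50: cell surface CD69 protein quantified by ELISA with fluorescence detection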
Method in brief: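 Primary human vascular co-culture (umbilical vein endothelium with peripheral blood mononuclear cells) exposed to test chemical for 24 h. CD69 levels quantified by fluorescence ELISA; DMSO served as negative control for bidirectional fitting.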

Measured: AC50

Chain of Tumor necrosis factor (Homo sapiens) (P01375 whole entry, looked up): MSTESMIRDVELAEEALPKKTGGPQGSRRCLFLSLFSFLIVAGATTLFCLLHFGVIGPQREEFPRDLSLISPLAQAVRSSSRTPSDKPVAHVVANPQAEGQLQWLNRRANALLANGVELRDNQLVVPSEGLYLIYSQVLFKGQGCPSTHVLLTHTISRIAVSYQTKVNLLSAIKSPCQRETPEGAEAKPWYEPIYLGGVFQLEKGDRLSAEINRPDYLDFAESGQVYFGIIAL

Cc1ccc([N+](=O)[O-])cc1N
inactive: all assays above

CCOC(=O)C1=NOC(c2ccccc2)(c2ccccc2)C1
inactive: all assays above

Cc1c(O)cccc1O
inactive: all assays above

CC=C(C)C(C)=O
inactive: all assays above

O=C(Oc1ccccc1)c1ccccc1C(=O)Oc1ccccc1
active: CD38, CD38 (gene 952) 29.7 µM | CD69, CD69 (gene 969) 24.1 µM
not listed: CD40, CD40 (gene 958)
inactive: all other assays above

C=CC(=O)OCCCCCCCC(C)C
inactive: all assays above

Nc1ccc(C(=O)O)cc1
inactive: all assays above

CCOC(=O)C1=NN(c2ccc(Cl)cc2Cl)C(C)(C(=O)OCC)C1 (stereo not drawn)
active: [2] 8.97 µM
inactive: all other assays above

CC(CCC(=O)O)(c1ccc(O)cc1)c1ccc(O)cc1
inactive: all assays above

CC(c1cc(C(C)(C)C)cc(C(C)(C)C)c1O)c1cc(C(C)(C)C)cc(C(C)(C)C)c1O
inactive: all assays above

COc1ccc(C(=O)c2ccccc2)c(O)c1
active: [2] 4.59 µM
inactive: all other assays above

c1ccc2c(c1)[nH]c1ccccc12
inactive: all assays above

CC1(C)CC(O)CC(C)(C)N1[O]
inactive: all assays above

C=CC(=O)NCOCCCC
active: [5] 20 µM
inactive: all other assays above

CCCCCC1=CCCC1=O
active: [6] 24 µM
inactive: all other assays above

CC/C=C\CCOC(=O)c1ccccc1O
inactive: [2]
active: [1] 32.8 µM | [3] 33 µM | [4] 33 µM | [5] 31.5 µM | [6] 37.9 µM | CD38, CD38 (gene 952) 31 µM | CD40, CD40 (gene 958) 33.6 µM | CD69, CD69 (gene 969) 20 µM
